Counter-ions that a name gives are not always drawn. ± gives the standard deviation of the averaged measurements.
System: E. coli TESEC Mtb Alr
Assay: growth (OD600 after 10 h); higher = more growth (less inhibition)
Details: compound 0.1 mM
Protocol: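 TESEC Mtb Alr E. coli, or the Alr+ wild-type control, in 384-well plates with Prestwick library compounds at 0.1 mM and 1% DMSO, across arabinose induction levels of 1E3 to 1E7 nM. Growth is read as OD600 after 10 h at 37 °C in triplicate biological replicates.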

[1] = arabinose 1000 nM, raw OD600 reference: median of DMSO wells 0.294, cell-free background 0.041
[2] = arabinose 10000 nM, raw OD600 reference: median of DMSO wells 0.264, cell-free background 0.041
[3] = arabinose 100000 nM, raw OD600 reference: median of DMSO wells 0.201, cell-free background 0.041
[4] = arabinose 1000000 nM, raw OD600 reference: median of DMSO wells 0.193, cell-free background 0.041
[5] = arabinose 10000000 nM, raw OD600 reference: median of DMSO wells 0.146, cell-free background 0.041

Structure (SMILES)	growth [1]	growth [2]	growth [3]	growth [4]	growth [5]
CC(=O)S[C@@H]1CC2=CC(=O)CC[C@]2(C)[C@H]2CC[C@@]3(C)[C@@H](CC[C@@]34CCC(=O)O4)[C@H]12 [Spironolactone]	0.0986 ± 0.051	0.0753 ± 0.0019	0.0921 ± 0.027	0.06897 ± 0.00051	0.112 ± 0.0019
Clc1ccc(Nc2nnc(Cc3ccncc3)c3ccccc23)cc1 [Vatalanib]	0.0967 ± 0.038	0.0476 ± 0.003	0.0763 ± 0.0031	0.0489 ± 0.0002	0.0787 ± 0.0014
CC1CCc2c(N3CCC(O)CC3)c(F)cc3c(=O)c(C(=O)O)cn1c23 (stereo not given) [Nadifloxacin]	0.04043 ± 0.00023	0.0418 ± 0.0029	0.0437 ± 0.005	0.03983 ± 0.00031	0.04117 ± 0.00023
CCc1nn(CCCN2CCN(c3cccc(Cl)c3)CC2)c(=O)n1CCOc1ccccc1 [Nefazodone HCl]	0.0444 ± 0.0031	0.04017 ± 0.00012	0.0431 ± 0.00062	0.0406 ± 0.00026	0.0473 ± 0.0025
NNCCc1ccccc1 [Phenelzine sulfate]	0.285 ± 0.015	0.261 ± 0.0056	0.187 ± 0.0033	0.0977 ± 0.0084	0.135 ± 0.0098
Cc1cc(N)c2ccccc2[n+]1CCCCCCCCCC[n+]1c(C)cc(N)c2ccccc21 [Dequalinium dichloride]	0.04803 ± 0.00032	0.0469 ± 0.00052	0.04963 ± 0.00015	0.0458 ± 0.00071	0.049 ± 0.0001
CC(=O)[C@H]1CC[C@H]2[C@@H]3C=CC4=CC(=O)CC[C@@]4(C)[C@@H]3CC[C@]12C [Dydrogesterone]	0.154 ± 0.041	0.207 ± 0.0034	0.085 ± 0.0042	0.0856 ± 0.0016	0.0751 ± 0.0014
Cc1ncc([N+](=O)[O-])n1CC(C)O (stereo not given) [Secnidazole]	0.304 ± 0.012	0.272 ± 0.015	0.201 ± 0.0071	0.188 ± 0.0085	0.137 ± 0.0015

Source: the supplement of paper PMC9262897, “Low-cost anti-mycobacterial drug discovery using engineered E. coli” (Nature Communications, 2022)
